Experimental data taken from the supplement of paper PMC3414501.
Where a name gives a salt, the structure may show the parent alone.

Tests used:
[1] = test system: S. cerevisiae SK1 pCDA2-eGFP (USY613), sporulating; assay: CDA2-GFP sporulation assay sensitivity score (z-score vs DMSO controls); higher = stronger inhibition of sporulation, active = hit call of the paper;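 also: active if sensitivity score above 5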
[2] = test system: S. cerevisiae AD1-9 (efflux-pump deficient), vegetative growth in YPD; assay: growth sensitivity score (doubling time z-score vs DMSO controls); higher = slower growth, strongly negative scores also mark growth inhibition (complete suppression), active = hit call of the paper
Procedure, shortened: (§1)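 Optical density of Saccharomyces cerevisiae cultures in microtiter plates was followed every 15 min for 24 hours after seeding at an OD600 of 0.065. Eight solvent-only wells were run per experiment. Growth sensitivity scores were found by subtracting the solvent-only mean from the compound mean and dividing by the solvent-only standard deviation.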

[3] = test system: S. cerevisiae BY4741 (wild-type), vegetative growth in YPD; assay: as above
Procedure, shortened: as §1

[4] = test system: S. cerevisiae NKY1551 his4x/his4B, sporulating; assay: HIS4 meiotic recombination assay sensitivity score (z-score vs DMSO controls); higher = stronger inhibition of sporulation/recombination, active = hit call of the paper;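 also: active if sensitivity score above 5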

Compound	CDA2-GFP sporulation assay sensitivity score [1]	growth sensitivity score [2]	growth sensitivity score [3]	HIS4 meiotic recombination assay sensitivity score [4]
CC1CNc2c(cccc2S(=O)(=O)N[C@@H](CCCNC(=N)N)C(=O)N2CC[C@@H](C)C[C@@H]2C(=O)O)C1 (stereo not given in full) [Argatroban] (stock concentration (mM, diluted 1:100): 10.1)	-1.04 (inactive)	-2.07	-0.6 (inactive)	–
CC(=O)[C@H]1CC[C@H]2[C@@H]3CCC4=CC(=O)CC[C@]4(C)[C@H]3CC[C@]12C [Progesterone] (stock concentration (mM, diluted 1:100): 10)	16.2 (active)	112 (active)	4.04 (active)	–
CC(C)(O)c1ccccc1CC[C@@H](SCC1(CC(=O)O)CC1)c1cccc(/C=C/c2ccc3ccc(Cl)cc3n2)c1 [Montelukast] (stock concentration (mM, diluted 1:100): 9.6)	–	0.91 (inactive)	-1.05 (inactive)	0.61 (inactive)
CN1CCc2cc(Cl)c(O)cc2[C@@H](c2ccccc2)C1 (stock concentration (mM, diluted 1:100): 9.9)	15.9 (active)	0.38 (inactive)	-0.55 (inactive)	–
Cc1c2oc3c(C)ccc(C(=O)N[C@@H]4C(=O)N[C@H](C(C)C)C(=O)N5CCC[C@H]5C(=O)N(C)CC(=O)N(C)[C@@H](C(C)C)C(=O)O[C@@H]4C)c3nc-2c(C(=O)N[C@@H]2C(=O)N[C@H](C(C)C)C(=O)N3CCC[C@H]3C(=O)N(C)CC(=O)N(C)[C@@H](C(C)C)C(=O)O[C@@H]2C)c(N)c1=O [Dactinomycin] (stock concentration (mM, diluted 1:100): 10)	–	-0.59 (inactive)	1.17 (inactive)	0.61 (inactive)
C[C@H]1COc2c(N3CCN(C)CC3)c(F)cc3c(=O)c(C(=O)O)cn1c23 [Levofloxacin] (stock concentration (mM, diluted 1:100): 10)	-0.01 (inactive)	–	-0.66 (inactive)	0.16 (inactive)
CCOC(=O)c1ncn2c1CN(C)C(=O)c1cc(F)ccc1-2 [Flumazenil] (stock concentration (mM, diluted 1:100): 10)	1.01 (inactive)	-0.24 (inactive)	1.4 (inactive)	–
C=C1/C(=C\C=C2/CCC[C@]3(C)[C@@H]([C@H](C)/C=C/[C@@H](O)C4CC4)CC[C@@H]23)C[C@@H](O)C[C@@H]1O [Calcipotriol] (stock concentration (mM, diluted 1:100): 10.1)	–	–	-0.31 (inactive)	2.61 (inactive)
COc1ccccc1N1CCN(CC(O)COc2cccc3ccccc23)CC1 (stereo not given) [Naftopidil] (stock concentration (mM, diluted 1:100): 10)	9.59 (active)	–	7.62 (active)	5.23 (active)
N[C@@H](C(=O)N[C@@H]1C(=O)N2C(C(=O)O)=C(CSc3cn[nH]n3)CS[C@H]12)c1ccc(O)cc1 [Seapuron] (stock concentration (mM, diluted 1:100): 8.6)	–	-1.14 (inactive)	-0.6 (inactive)	0.57 (inactive)
CN(C)CC/C=C1/c2ccccc2COc2ccc(CC(=O)O)cc21 [Olopatadine hydrochloride] (stock concentration (mM, diluted 1:100): 12.7)	1.08 (inactive)	–	-0.74 (inactive)	-0.7 (inactive)
C#C[C@]1(O)CC[C@H]2[C@@H]3[C@H](C)CC4=C(CCC(=O)C4)[C@H]3CC[C@@]21C [Tibolone] (stock concentration (mM, diluted 1:100): 10)	5.97 (inactive)	10.2 (active)	0.52 (inactive)	–
CN1CCN(C2=Nc3ccccc3Oc3ccc(Cl)cc32)CC1 [Loxapine succinate] (stock concentration (mM, diluted 1:100): 11)	2.27 (inactive)	6.01 (active)	1.9 (inactive)	–
OCCN1CCN(CCCN2c3ccccc3Sc3ccc(C(F)(F)F)cc32)CC1 [Fluphenazine hydrochloride] (stock concentration (mM, diluted 1:100): 10)	-0.3 (inactive)	–	–	–
COc1cc([C@@H]2c3cc4c(cc3[C@@H](O[C@@H]3O[C@@H]5CO[C@@H](C)O[C@H]5[C@H](O)[C@H]3O)[C@H]3COC(=O)[C@H]23)OCO4)cc(OC)c1O [Etoposide] (stock concentration (mM, diluted 1:100): 10)	3.42 (inactive)	59.2 (active)	0.01 (inactive)	–
NC1CCN(c2nc3c(cc2F)c(=O)c(C(=O)O)cn3-c2ccc(F)cc2F)C1 (stereo not given) [Tosufloxacin tosylate] (stock concentration (mM, diluted 1:100): 7)	1.34 (inactive)	1.02 (inactive)	-0.39 (inactive)	–
CCN(CC)C(=S)SSC(=S)N(CC)CC [Tetraethylthiuram disulfide] (stock concentration (mM, diluted 1:100): 10)	-1.5 (inactive)	–	–	–
CCCN1CCCC[C@H]1C(=O)Nc1c(C)cccc1C [Ropivacaine hydrochloride] (stock concentration (mM, diluted 1:100): 7.7)	3.5 (inactive)	-2 (inactive)	-0.74 (inactive)	–

Compound	CDA2-GFP sporulation assay sensitivity score [1]	growth sensitivity score [2]	growth sensitivity score [3]	HIS4 meiotic recombination assay sensitivity score [4]
O=C(O)/C=C/c1ccc(Cn2ccnc2)cc1 [Ozagrel hydrochloride] (stock concentration (mM, diluted 1:100): 8.6)	0.27 (inactive)	0.64 (inactive)	2.72 (active)	–
Nc1ccn([C@@H]2O[C@H](CO)[C@@H](O)[C@@H]2O)c(=O)n1 [Cytarabine] (stock concentration (mM, diluted 1:100): 10)	-0.45 (inactive)	-2.83	-0.01 (inactive)	–
COC(=O)Nc1nc2cc(C(=O)c3ccc(F)cc3)ccc2[nH]1 [Flubendazole] (stock concentration (mM, diluted 1:100): 10)	0.4 (inactive)	12.3 (active)	2.6 (active)	–
COCCCC/C(=N\OCCN)c1ccc(C(F)(F)F)cc1 [Fluvoxamine] (stock concentration (mM, diluted 1:100): 7.7)	-1.51 (inactive)	9.45 (active)	2.43 (active)	–
CN(CCO)CC(O)Cn1cnc2c1c(=O)n(C)c(=O)n2C (stereo not given) [Xanthinol nicotinate] (stock concentration (mM, diluted 1:100): 10)	2.12 (inactive)	0.36 (inactive)	-1.14 (inactive)	–
NC(N)=NC(=O)c1nc(Cl)c(N)nc1N (stock concentration (mM, diluted 1:100): 8.2)	6.05 (active)	4.88 (active)	1.27 (inactive)	–
CO[C@H]1/C=C/O[C@@]2(C)Oc3c(C)c(O)c4c(c3C2=O)C2=NC3(CCN(CC(C)C)CC3)NC2=C(NC(=O)/C(C)=C\C=C\[C@H](C)[C@H](O)[C@@H](C)[C@@H](O)[C@@H](C)[C@H](OC(C)=O)[C@@H]1C)C4=O [Rifabutin] (stock concentration (mM, diluted 1:100): 10)	6 (inactive)	1.43 (inactive)	0.72 (inactive)	–
CN1[C@@H](CC(=O)c2ccccc2)CCC[C@H]1C[C@H](O)c1ccccc1 [Lobeline hydrochloride] (stock concentration (mM, diluted 1:100): 10)	2.99 (inactive)	-1.96 (inactive)	0.72 (inactive)	–
O=c1n(CCCN2CCN(c3cccc(Cl)c3)CC2)nc2ccccn12 [Trazodone hydrochloride] (stock concentration (mM, diluted 1:100): 10)	5.45 (inactive)	-3.23	0.24 (inactive)	–
COc1cc2nc(N3CCN(C(=O)c4ccco4)CC3)nc(N)c2cc1OC [Prazosin] (stock concentration (mM, diluted 1:100): 10)	1.07 (inactive)	2.31 (active)	-0.58 (inactive)	–
Nc1ccn([C@@H]2CS[C@H](CO)O2)c(=O)n1 [Lamivudine] (stock concentration (mM, diluted 1:100): 9.9)	1.14 (inactive)	-1.68 (inactive)	-0.39 (inactive)	–
CCCCCCNC(=O)n1cc(F)c(=O)[nH]c1=O [Carmofur] (stock concentration (mM, diluted 1:100): 10.3)	0.49 (inactive)	22.8 (active)	37.2 (active)	–
CNS(=O)(=O)Cc1ccc2[nH]cc(CCN(C)C)c2c1 [Sumatriptan succinate] (stock concentration (mM, diluted 1:100): 7.2)	-0.43 (inactive)	0.45 (inactive)	-1.56 (inactive)	–
Cc1ccc(NC(=O)c2ccc(CN3CCN(C)CC3)cc2)cc1Nc1nccc(-c2cccnc2)n1 [Imatinib mesylate] (stock concentration (mM, diluted 1:100): 8.4)	7.85 (active)	7.33 (active)	0.53 (inactive)	–
O=C1c2c(O)cc(O)cc2OC(c2ccc(O)c(O)c2)C1O (stereo not given) [Taxifolin] (stock concentration (mM, diluted 1:100): 10.1)	-0.02 (inactive)	-0.17 (inactive)	-1.02 (inactive)	–
NC(=O)c1cccnc1 [Nicotinamide] (stock concentration (mM, diluted 1:100): 10)	4.17 (inactive)	-0.97 (inactive)	-0.49 (inactive)	–
Cc1nc2n(c(=O)c1CCN1CCC(c3noc4cc(F)ccc34)CC1)CCCC2 [Risperidone] (stock concentration (mM, diluted 1:100): 10)	-0.4 (inactive)	-2.71	-0.68 (inactive)	–
